Assay outcomes deposited in PubChem by National Center for Advancing Translational Sciences (NCATS).
TDP1 cell CPT = qHTS for Inhibitors of human tyrosyl-DNA phosphodiesterase 1 (TDP1): qHTS in cells in presence of CPT; actives 12% (n = 420,000); chicken DT40 Tdp1-/-;hTDP1 cells + 20 nM CPT, ATP luminescence, 48 h; Potency, µM (top dose mostly 46.2 µM), inactives show at the top dose activity change, negative = growth inhibition, actives largely listed as inhibitors; AID 686979, 2013; also: potency is read from the fitted curve at half-maximal effect; nearly all actives have a fitted effect of over 55% in size
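Chicken DT40 Tdp1-/- cells stably complemented with human TDP1 were seeded at 400 cells/well in medium containing 20 nM camptothecin, exposed to pin-transferred compounds, and grown at 37 °C for at least 48 hr. Viability was read as ATP luminescence.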
HT1080NT lethal = qHTS for induction of synthetic lethality in tumor cells producing 2HG: qHTS for the HT-1080-NT fibrosarcoma cell line; HT-1080-NT fibrosarcoma viability, CellTiter-Glo ATP luminescence, 48 h; actives 1.6% (n = 360,000); Potency, µM (top dose mostly 46.1 µM), without a hit: at the highest dose activity, negative = less viability, most hits filed as cytotoxic;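 also: NT is the 2HG producing partner of a matched IDH1 knockdown line; potency is read from the fitted curve at half-maximal effect; 0% = DMSO-treated cells and -100% = media-only wells without cells; nearly all actives have a fitted effect of over 55% in size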
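HT-1080-NT; 750 cells/well; 5% FBS RPMI; 48 h compound, 37 degrees C; CellTiter-Glo luminescence; curve fitting and curve-class assignment.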
ALOX12 inh = Primary qHTS assay for inhibitors of human arachidonate 12S-lipoxygenase (ALOX12): Round 2 | actives 1.1% (n = 580,000) | purified 12hLO, xylenol orange hydroperoxide absorbance | Potency, µM (highest dose often 108 µM), inactives show at the highest dose activity change, negative = inhibition, most hits filed as inhibitors; also: potency is read from the fitted curve at half-maximal effect
Target sequence (P18054 whole entry, looked up): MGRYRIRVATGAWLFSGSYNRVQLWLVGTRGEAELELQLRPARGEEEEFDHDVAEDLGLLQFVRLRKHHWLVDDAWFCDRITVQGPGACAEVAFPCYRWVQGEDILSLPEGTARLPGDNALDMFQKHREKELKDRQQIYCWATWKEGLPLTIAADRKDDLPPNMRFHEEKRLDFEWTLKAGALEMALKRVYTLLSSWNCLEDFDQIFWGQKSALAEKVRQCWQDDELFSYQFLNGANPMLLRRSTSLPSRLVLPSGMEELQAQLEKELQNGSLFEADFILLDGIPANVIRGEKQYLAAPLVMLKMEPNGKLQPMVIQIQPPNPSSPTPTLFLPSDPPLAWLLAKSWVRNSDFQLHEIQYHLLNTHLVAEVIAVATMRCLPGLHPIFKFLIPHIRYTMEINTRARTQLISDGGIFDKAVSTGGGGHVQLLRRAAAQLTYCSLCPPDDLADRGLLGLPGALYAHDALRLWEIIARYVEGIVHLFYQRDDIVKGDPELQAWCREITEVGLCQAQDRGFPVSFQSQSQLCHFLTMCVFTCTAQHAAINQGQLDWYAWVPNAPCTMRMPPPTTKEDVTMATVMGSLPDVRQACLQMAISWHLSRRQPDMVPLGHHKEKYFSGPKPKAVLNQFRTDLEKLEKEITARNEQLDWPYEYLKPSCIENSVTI
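Hydroperoxide product was detected by ferrous iron/xylenol orange as the 573 to 405 nm absorbance ratio. Arachidonic acid at 40 uM (final) was turned over for 30 min at room temperature by 150 nM human 12hLO, pH 7.0 Hepes buffer, after 15 min compound preincubation.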
TDP1 cell noCPT = qHTS for Inhibitors of human tyrosyl-DNA phosphodiesterase 1 (TDP1): qHTS in cells in absence of CPT. DT40 Tdp1-/- hTDP1 cells, no CPT, ATP luminescence, 48 h. Potency, µM (highest dose often 46.2 µM), for the others: at the top dose activity change, negative = growth inhibition, actives largely listed as inhibitors. actives 15% (n = 420,000); also: potency is read from the fitted curve at half-maximal effect; nearly all actives have a fitted effect of over 55% in size
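Growth of hTDP1-complemented DT40 Tdp1-knockout cells is measured by ATP luminescence after at least 48 hr compound exposure at 37 °C, with DMSO substituting for the 20 nM CPT used in the parallel screen.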
IL-1B inflam inh = qHTS for Inhibitors of Inflammasome Signaling: IL-1-beta AlphaLISA Primary Screen; THP-1 LPS/ATP IL-1B secretion, AlphaLISA, 16 h; hits give low values; AID 743279, 2014; actives 4.7% (n = 360,000); activity change, % at 57.5 µM; in the data active = activity change below about -50%; inconclusive = mostly about -30% to -49%
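Secreted IL-1B measured by AlphaLISA bead assay after 16 h compound exposure of THP-1 cells; compounds (final up to 57.5 uM) added 1 h before LPS (250 ng/mL) and ATP (1.25 mM) stimulation; lower signal means less secretion.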
HT1080 IDH1KD tx = qHTS for induction of synthetic lethality in tumor cells producing 2HG: qHTS for the HT-1080-IDH1KD cell line | Potency, µM (highest dose often 46.1 µM), without a hit: at the highest dose activity, negative = toxicity, most hits filed as cytotoxic | actives 2% (n = 360,000) | HT-1080 IDH1 knockdown viability, ATP luminescence, 48 h;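 also: potency is read from the fitted curve at half-maximal effect; 0% = DMSO wells and -100% = cell-free medium wells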
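Luminescent ATP read-out (CellTiter-Glo, 10 min at room temperature) after 48 h compound exposure at 37 °C gave viability of IDH1-knockdown HT-1080 cells. Activity was normalised to DMSO and cell-free wells, then fitted as concentration-response curves.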
Starred values were filed as active, the others as inactive; u = inconclusive; x = not tested or not shown; ! = a repeat was not active; [ ] = dose if it differs, or a comment. Shown is part of a subset that was picked to be rich in hits. Unless noted, calls follow the shape of the dose curve; as a rule, active = well fitted curve in the direction sought with a large enough effect; inconclusive = small, poorly fitted or top-dose-only effect, or another doubt; inactive = no such curve, though single readings can be large; an effect the other way counts as inactive or inconclusive. Unless noted, % is scaled to controls: 0 for no effect and ±100 for the full control effect.

SMILES | TDP1 cell CPT | HT1080NT lethal | ALOX12 inh | TDP1 cell noCPT | IL-1B inflam inh | HT1080 IDH1KD tx
CCOC(=O)N1CCN(C(=S)NC(=O)c2ccc(Br)cc2)CC1 | u | -5% | u | 13µM* | u | -15%
CCOc1ccc(-c2nonc2NC(=O)c2oc3ccc(Cl)cc3c2C)cc1 | 0.92µM* | x | -4% | 0.92µM* | x | x
Cc1cccc(-n2ncc3c2CCCC3NC(=O)C2(C)CCNCC2)c1C (stereo not drawn) | x | x | -17% | x | x | x
CCOC(=O)C1(Cc2ccccc2C(F)(F)F)CCN(C2CCN(C(C)C)CC2)CC1 | 23µM* | u | 0% | 23µM* | 13 | 15µM*
Cc1cc(NC(=O)c2ccc(Cl)cc2)ccc1NC(=O)c1ccccc1Cl | u | 3% | 88% | -23% | -21 | -1%
O=C(Cn1nnc(-c2ccccc2)n1)c1c[nH]c2ccccc12 | x | x | 5% | x | x | x
O=C(c1ccncc1)N1CCC2(CC1)CCN(c1ccc(-c3ccccc3)cc1)CC2 | 6.5µM* | x | -26%[57.4 µM] | u | x | x
CC(O)CNCCCCOc1ccc(OCc2ccccc2)cc1 (stereo not drawn) | 23µM* | u | 2% | u | -56* | -24%
O=C1c2ccccc2C(=O)C1c1ccncc1 | u | -5% | u | 23µM* | -21 | -2%
COc1cc(C(c2c(C(=O)O)[nH]c3ccccc23)c2c(C(=O)O)[nH]c3ccccc23)ccc1OCc1ccccc1 | -4% | -2% | 28µM* | 7% | 31 | -8%
CC[n+]1ccc(/C=C2\Sc3ccccc3N2CCCS(=O)(=O)[O-])c2ccccc21 | 1% | -16% | u | 2% | 58 | -7%
O=C1C=C(N(CCO)Cc2ccccc2)c2ccccc2C1=O | 18µM* | 8.2µM* | x | 21µM* | -98* | 15µM*
O=C(Nc1ccc(C(=O)N2CCCc3ccccc32)cc1)c1cccs1 | 8% | 13% | 0% | u | -80* | -2%
CC(=O)Nc1ccc(C(=O)NNC(=O)c2csc(N3CCOCC3)n2)cc1 | u | 0% | 4% | 7.3µM* | -28 | 0%
NC(=S)NN=C1c2ccccc2-c2cc(Br)ccc21 | 5.2µM* | -9% | 40µM* | 3.7µM* | -5 | -27%
CCN1C(=O)C2(CCN(S(=O)(=O)c3cccc(C(F)(F)F)c3)CC2)c2ccccc21 | x | x | 11% | x | x | x
Cc1cc(NC(=O)/C=C/c2cccc(Cl)c2)n(-c2nc3ccccc3[nH]2)n1 | -92% | -4% | -1% | 12µM* | 27 | -9%
O=C1/C(=C/c2cccc([N+](=O)[O-])c2)CCOc2ccc(F)cc21 | x | x | -15% | x | x | x
CCN(CC)C(=O)[C@H]1C[C@H](CC(=O)NC/C=C(\C)CCC=C(C)C)C(=O)N2CCc3c([nH]c4cc(CCC(=O)N(C)C)ccc34)[C@]12C | 16µM* | -15% | x | 15µM* | u | -27%
Cc1ccc(C(=O)Nc2cc([N+](=O)[O-])ccc2C)cc1 | 4% | 2% | -10% | 8% | 42 | -1%
O=C(O)CCC1CCN(S(=O)(=O)c2cccc(F)c2)CC1 | x | x | 16% | x | x | x
COC(=O)c1scc(-c2ccccc2)c1S(=O)(=O)Nc1ccc(C)c(Cl)c1 | u | x | 0% | u | x | x
COc1ccc(NC(=O)N2CCN(c3ccc([N+](=O)[O-])cc3)CC2)cc1OC | u | -15% | -17% | 18µM* | u | -1%
O=C(NC1CCC(=O)N(CCOc2ccccc2)CC1)OCc1ccccc1 (stereo not drawn) | u | 10% | 0% | 11µM*! | 0 | 10%
COc1cc(C(=O)NCC(=O)NCCN2C(=O)S/C(=C\c3ccccc3Cl)C2=O)cc(OC)c1OC | 18µM* | -2% | -8% | 18µM* | -1 | -9%
SMILES | TDP1 cell CPT | HT1080NT lethal | ALOX12 inh | TDP1 cell noCPT | IL-1B inflam inh | HT1080 IDH1KD tx
CC(O)CNS(=O)(=O)c1ccc(Cl)c(Cl)c1 (stereo not drawn) | x | x | -19% | x | x | x
N#CCSc1nnc(-c2sc3ccccc3c2Cl)o1 | u | u | -20% | u | -94* | u
O=C(O)C1CCCN(C(=O)NCc2ccccc2)C1 (stereo not drawn) | -11% | 16% | 4% | -6% | -16 | 8%
Cc1ccc(NC2=C(Cl)C(=O)OC2OC(=O)c2ccccc2)c(C)c1 (stereo not drawn) | u | -20% | u | u | u | -2%
CC(=O)Nc1ccccc1N(C)S(=O)(=O)c1ccc(C)cc1 | 23µM* | -23% | 4% | 23µM* | 24 | u
Cc1n[nH]c(C)c1-c1nc2c([nH]1)CNCC2 | x | x | 73% | x | x | x
COCCn1c(SCc2cccc([N+](=O)[O-])c2)nc2ccccc2c1=O | u | -27% | 0% | u | u | u
CCCCn1c(=O)[nH]c(=O)c2c1nc(CNc1cccc(F)c1)n2C | x | x | -5% | x | x | x
CCCNC(=O)c1cn(CC)c2cc(N3CCN(C)CC3)c(F)cc2c1=O | -2% | 7% | 0% | -2% | 3 | 9%
CCCCCn1nc(C(=O)OCC(=O)c2c(N)n(C)c(=O)n(C)c2=O)c2ccccc2c1=O | u | 1% | -17% | 21µM* | -53* | 0%
CCCC(=O)NC(C)c1nc2ccccc2[nH]1 (stereo not drawn) | 1% | 9% | 4% | 0% | 3 | 12%
Cn1c(=O)c2c(nc(CN3CCN(Cc4ccccc4)CC3)n2Cc2ccc(F)cc2)n(C)c1=O | u | -28% | 5% | u | 16 | 0%
COC(=O)c1cc(C(=O)OC)n(Cc2ccc(F)cc2)c1C | -11% | 1% | 4% | u | 31 | -3%
CC(C)NC(=O)C1(C)Cc2c(-c3ccc(C(N)=O)cc3)ccnc2O1 (stereo not drawn) | 1% | 15% | 0% | 4% | 5 | 10%
Cc1ccc(NC(=O)Nc2nc(-c3ccc(C)s3)cs2)cc1 | u | -18% | 51% | 12µM* | -4 | -29%
Nc1nonc1-c1nc2ccccc2n1Cc1cccc(Cl)c1 | -6% | x | -23% | 10% | x | x
